The values that follow come from PubChem BioAssay (EPA / NIEHS).

A short description of experiment [1]: ATG_TCF_b_cat_CIS: Attagene CIS-FACTORIAL HepG2 Assay for human T-Cell-Factor with beta-catenin (TCF/b-cat) (AID 2282965; active = hit-call score of the fitted dose curve at least 0.9, where 1 is the maximum; inactive = score below 0.9). The settings on record: HepG2 TCF/beta-catenin cis-reporter transcription, actives raise or lower the signal. The procedure, abridged:
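Endogenous transcription factor activity is captured through cis-promoter reporter constructs transiently introduced into human HepG2 liver cells. Induced reporter mRNA is measured after 24 h and fitted bidirectionally relative to DMSO.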

The nature of experiment [2]: ATG_TAL_CIS: Attagene CIS-FACTORIAL HepG2 Assay for human TAL Basal Promoter (AID 2282966; active = hit-call score of the fitted dose curve at least 0.9, where 1 is the maximum; inactive = score below 0.9;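 also: background control endpoint measuring basal TAL promoter reporter mRNA not a specific factor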). The conditions noted are these: HepG2 Attagene cis-factorial TAL promoter reporter; actives raise or lower the signal. The procedure, abridged: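 Endogenous transcription-factor activity is sensed in HepG2 cells through transfected cis-promoter reporter constructs. After 24 h dosing, reporter transcripts are quantified by RT-PCR and capillary electrophoresis. Gain or loss of signal is fitted relative to DMSO.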

Experiment [3] in a line: ATG_TGFb_CIS: Attagene CIS-FACTORIAL HepG2 Assay for human Transforming Growth Factor (TGF) (AID 2282967; active = hit-call score of the fitted dose curve at least 0.9, where 1 is the maximum; inactive = score below 0.9). The conditions noted are these: HepG2 Attagene CIS TGFb reporter, mRNA transcription; actives raise or lower the signal. The procedure, abridged:
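HepG2 cells transiently transfected with cis-promoter-driven multiple reporter units measure endogenous TF activity; reporter mRNA quantified at 24 h by RT-PCR, FAM labeling, HpaI digestion and capillary electrophoresis. Bidirectional fit vs DMSO.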

The nature of experiment [4]: ATG_VDRE_CIS: Attagene CIS-FACTORIAL HepG2 Assay for human Vitamin D Receptor Element (VDRE) (AID 2282968; active = hit-call score of the fitted dose curve at least 0.9, where 1 is the maximum; inactive = score below 0.9). The settings on record: HepG2 VDRE cis-reporter transcription, actives raise or lower the signal. In a few lines: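 Measures endogenous factor activity through cis-element-driven reporter transcripts in transiently transfected HepG2. Cells are treated 24 h; reporter mRNA is quantified by RT-PCR and capillary electrophoresis; fitting is bidirectional.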

The target in experiment [5] is Nuclear receptor subfamily 1 group I member 3 (Homo sapiens) (UniProt Q14994). Description: ATG_CAR_TRANS: Attagene TRANS-FACTORIAL HepG2 Assay for human Constitutive Androstane Receptor (CAR) (AID 2282969).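 Also: activators raise reporter mRNA above DMSO so AC50 marks induction.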 The conditions noted are these: HepG2 Attagene TRANS-FACTORIAL CAR reporter. In a few lines:
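Signal is reporter mRNA induction relative to DMSO, measured 24 h after dosing by RT-PCR with fluorescent primer extension and capillary electrophoresis. Human HepG2 liver cells carried transiently transfected chimeric NR-Gal4/GAL4-UAS reporter constructs.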

Experiment [6] deals with Estrogen receptor (Homo sapiens) (UniProt P03372). Description: ATG_ERa_TRANS: Attagene TRANS-FACTORIAL HepG2 Assay for human Estrogen Receptor alpha (ERa) (AID 2282970). The settings on record: HepG2 Attagene TRANS ERa GAL4 reporter, mRNA. The procedure, abridged: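 Transfected HepG2 cells carrying GAL4-UAS-driven reporter units were dosed for 24 hours. Total RNA was reverse-transcribed, reporter sequences PCR-amplified, FAM-labelled, HpaI-digested and resolved by capillary electrophoresis. Increases over DMSO control defined activity.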

The target in experiment [7] is X-box-binding protein 1 (Homo sapiens) (UniProt P17861). Description: ATG_Xbp1_CIS: Attagene CIS-FACTORIAL HepG2 Assay for human X-box Binding Protein 1 (XBP1) (AID 2282972; active = hit-call score of the fitted dose curve at least 0.9, where 1 is the maximum; inactive = score below 0.9). The conditions noted are these: HepG2 XBP1 cis-element reporter, Attagene multiplex; actives raise or lower the signal. In a few lines: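 Changes in reporter transcript abundance, read by RT-PCR and capillary electrophoresis, reflect endogenous transcription factor activity. Transfected HepG2 cells received compound for 24 hours; DMSO defined baseline for bidirectional analysis.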

Experiment [8] deals with Androgen receptor (Homo sapiens) (UniProt P10275). Description: ATG_AR_TRANS: Attagene TRANS-FACTORIAL HepG2 Assay for human Androgen Receptor (AR) (AID 2282973). The conditions noted are these: HepG2 Attagene TRANS-FACTORIAL AR reporter transcription. The procedure, abridged:
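Transfected HepG2, 24 h treatment, chimeric NR-Gal4 driving GAL4-UAS reporters. mRNA induction by RT-PCR/capillary electrophoresis fluorescence; DMSO as negative control and baseline.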

Experiment [9] addresses Glucocorticoid receptor (Homo sapiens) (UniProt P04150). Description: ATG_GR_TRANS: Attagene TRANS-FACTORIAL HepG2 Assay for human Glucocorticoid Receptor (GR) (AID 2282978).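 Also: activators score as hits since higher reporter transcript over DMSO is fitted.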 The settings on record: HepG2 Attagene TRANS GR reporter, mRNA transcription. The procedure, abridged:
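Transient MRTU transfection of HepG2 (GAL4-UAS reporters, exogenous NR-GAL4 chimeras), 24 h dosing. Readout: reporter transcript via RT-PCR + capillary electrophoresis fluorescence. Positive direction vs DMSO baseline.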

Experiment [10] deals with Bile acid receptor (Homo sapiens) (UniProt Q96RI1). Kind of experiment: ATG_FXR_TRANS: Attagene TRANS-FACTORIAL HepG2 Assay for Farnesoid X Receptor (FXR) (AID 2282979).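 Also: hits raise reporter mRNA above DMSO so AC50 marks FXR activation.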 The conditions noted are these: HepG2 Attagene TRANS FXR-GAL4 reporter transcription. The procedure, abridged:
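Chimeric FXR-GAL4 activity in transiently transfected human HepG2 liver cells is scored as induction of reporter mRNA after 24 h of dosing. Detection uses RT-PCR with fluorescent labelling and capillary electrophoresis, with DMSO serving as baseline.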

For experiment [11], the target named is Oxysterols receptor LXR-beta (Homo sapiens) (UniProt P55055). Description: ATG_LXRb_TRANS: Attagene TRANS-FACTORIAL HepG2 Assay for human Liver X Receptor beta (LXRb) (AID 2282981). The conditions noted are these: HepG2 Attagene TRANS GAL4-LXRb reporter, mRNA. The procedure, abridged:
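After 24 h of chemical treatment, transfected HepG2 cells yield total RNA; reporter cDNA is PCR-amplified, FAM-labelled, HpaI-cut and run on capillary electrophoresis. Signal reflects chimeric LXRb-Gal4 activity on GAL4-UAS reporters.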

Experiment [12] can be described thus: ATG_M_06_TRANS: Attagene TRANS-FACTORIAL HepG2 Assay for M06 Transcription Factor (Internal Marker) (AID 2282983). The settings on record: HepG2 Attagene TRANS M06 internal marker reporter. In a few lines: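 Human liver HepG2 cells bearing transiently transfected chimeric NR-GAL4 reporter units were treated with chemicals for 24 h. Total RNA was reverse-transcribed, reporter sequences amplified and labelled, then quantified by capillary electrophoresis. Activity was fitted upward relative to DMSO.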

Experiment [13] deals with Steroid hormone receptor ERR1 (Homo sapiens) (UniProt P11474). Description: ATG_ERRa_TRANS: Attagene TRANS-FACTORIAL HepG2 Assay for human Estrogen-Related Receptor alpha (ERRa) (AID 2282971). The settings on record: HepG2 Attagene TRANS reporter, ERRa transactivation. The procedure, abridged:
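HepG2 cells were transiently transfected with multiple GAL4-UAS reporter units, then dosed with compound for 24 h. Total RNA was reverse-transcribed, reporter cDNA PCR-amplified and fluorescently labelled, and fragments resolved by capillary electrophoresis; induction was compared with DMSO.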

For experiment [14], the target named is Estrogen-related receptor gamma (Homo sapiens) (UniProt P62508). Description: ATG_ERRg_TRANS: Attagene TRANS-FACTORIAL HepG2 Assay for human Estrogen-Related Receptor gamma (ERRg) (AID 2282977).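 Also: hits increase reporter signal over DMSO so potencies reflect activators.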 The settings on record: HepG2 Attagene TRANS reporter, ERRg transactivation. In a few lines:
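Exogenous NR-Gal4 chimera activity was assessed in HepG2 cells bearing transfected GAL4-UAS reporters. After 24 h dosing, total RNA underwent RT-PCR, fluorescent primer extension and HpaI digestion before capillary electrophoresis, with gain of signal scored against DMSO.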

Experiment [15] addresses Hepatocyte nuclear factor 4-alpha (Homo sapiens) (UniProt P41235). Kind of experiment: ATG_HNF4a_TRANS: Attagene TRANS-FACTORIAL HepG2 Assay for human Hepatocyte Nuclear Factor 4 alpha (HNF4a) (AID 2282982). The conditions noted are these: HepG2 HNF4a transactivation reporter, mRNA readout. In a few lines: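 Multiplexed reporter assay: transfected HepG2, 24 h exposure, total RNA → oligo(dT) RT → PCR → 6-FAM extension → HpaI digest → CE fluorescence. DMSO = negative control.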

Experiment [16] deals with Nuclear receptor subfamily 4 group A member 2 (Homo sapiens) (UniProt P43354). Kind of experiment: ATG_NURR1_TRANS: Attagene TRANS-FACTORIAL HepG2 Assay for human Nuclear Receptor Related Protein 1 (NURR1) (AID 2282985). The settings on record: HepG2 Attagene TRANS reporter, mRNA readout. In a few lines:
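Measures transcriptional activation by an exogenous NR-Gal4 chimera in transfected HepG2 liver cells. After 24 h, reporter RNA is reverse-transcribed, amplified and resolved by capillary electrophoresis; DMSO defines baseline.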

Experiment [17] is described as follows: ATG_GAL4_TRANS: Attagene TRANS-FACTORIAL HepG2 Assay for GAL4 (Internal Marker) (AID 2282976). The conditions noted are these: HepG2 Attagene TRANS GAL4 internal marker reporter. In a few lines: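 Fluorescence from capillary electrophoresis of labelled RT-PCR products quantifies reporter mRNA induction after 24 h dosing of HepG2 cells carrying transfected GAL4-UAS reporter transcription units. Vehicle DMSO serves as baseline.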

A short description of experiment [18]: ATG_M_32_TRANS: Attagene TRANS-FACTORIAL HepG2 Assay for M32 Transcription Factor (Internal Marker) (AID 2282984).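 Also: transcript level of a background control reporter unit measured by RT-PCR and capillary electrophoresis.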 The conditions noted are these: HepG2 Attagene TRANS M32 internal marker reporter. The procedure, abridged: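 Cell-based TRANS-format assay in HepG2: exogenous chimeric GAL4 reporter units transiently expressed, compounds applied 24 h. Reporter mRNA detected by RT-PCR plus capillary electrophoresis; this readout is an internal background marker.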

Experiment [19] can be described thus: ATG_M_19_TRANS: Attagene TRANS-FACTORIAL HepG2 Assay for M19 Transcription Factor (Internal Marker) (AID 2282974). The conditions noted are these: HepG2 Attagene TRANS-FACTORIAL M19 internal marker reporter. The procedure, abridged:
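24 h chemical exposure of transiently transfected HepG2 (MRTU library). RNA → oligo(dT) RT → PCR → 6-FAM labelling → HpaI cut → CE fluorescence. Positive-direction fit vs DMSO baseline; background internal-marker readout.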

Inconclusive results are not listed. Active and inactive are the calls of the source. The calls were made as follows, unless noted: active = hit-call score of the fitted dose curve at least 0.9, where 1 is the maximum; inconclusive = response in the unintended direction; inactive = score below 0.9.

One may read the AC50 as the midpoint of the concentration-response curve, whichever way the signal moves.

Chain of Bile acid receptor (Homo sapiens) (Q96RI1 whole entry, looked up, the tested form may be a part): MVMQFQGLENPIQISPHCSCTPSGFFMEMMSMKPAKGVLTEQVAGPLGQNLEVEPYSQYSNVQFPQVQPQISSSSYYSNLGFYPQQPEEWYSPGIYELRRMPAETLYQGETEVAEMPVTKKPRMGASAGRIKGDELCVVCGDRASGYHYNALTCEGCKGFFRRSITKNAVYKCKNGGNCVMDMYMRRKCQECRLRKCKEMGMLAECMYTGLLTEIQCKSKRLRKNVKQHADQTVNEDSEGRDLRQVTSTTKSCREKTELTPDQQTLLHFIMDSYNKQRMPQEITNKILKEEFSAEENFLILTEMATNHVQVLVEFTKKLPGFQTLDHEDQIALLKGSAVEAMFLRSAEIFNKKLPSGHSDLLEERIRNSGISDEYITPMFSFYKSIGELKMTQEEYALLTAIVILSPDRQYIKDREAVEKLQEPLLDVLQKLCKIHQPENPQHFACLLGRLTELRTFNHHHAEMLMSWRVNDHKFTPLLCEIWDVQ
Chain of Glucocorticoid receptor (Homo sapiens) (P04150 whole entry, looked up, the tested form may be a part): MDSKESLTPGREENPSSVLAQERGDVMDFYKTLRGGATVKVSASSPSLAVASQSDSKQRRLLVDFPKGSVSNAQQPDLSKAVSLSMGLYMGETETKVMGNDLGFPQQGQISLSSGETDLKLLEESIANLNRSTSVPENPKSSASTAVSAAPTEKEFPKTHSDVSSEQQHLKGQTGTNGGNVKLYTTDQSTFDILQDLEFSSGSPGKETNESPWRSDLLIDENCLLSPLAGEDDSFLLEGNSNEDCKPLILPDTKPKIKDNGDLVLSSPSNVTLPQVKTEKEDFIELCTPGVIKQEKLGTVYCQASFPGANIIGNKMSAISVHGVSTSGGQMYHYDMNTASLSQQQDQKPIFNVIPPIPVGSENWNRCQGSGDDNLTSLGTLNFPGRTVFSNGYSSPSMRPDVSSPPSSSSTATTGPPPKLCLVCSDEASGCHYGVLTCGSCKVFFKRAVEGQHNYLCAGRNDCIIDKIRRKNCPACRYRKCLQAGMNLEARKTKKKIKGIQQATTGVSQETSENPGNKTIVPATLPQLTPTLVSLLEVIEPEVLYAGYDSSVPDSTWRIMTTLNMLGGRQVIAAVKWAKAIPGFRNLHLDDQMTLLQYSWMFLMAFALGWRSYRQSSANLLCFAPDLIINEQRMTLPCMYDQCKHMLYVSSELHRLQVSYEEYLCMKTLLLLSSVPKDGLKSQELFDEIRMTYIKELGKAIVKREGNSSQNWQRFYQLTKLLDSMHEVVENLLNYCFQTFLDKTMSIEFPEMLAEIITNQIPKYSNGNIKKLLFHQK
Chain of Nuclear receptor subfamily 1 group I member 3 (Homo sapiens) (Q14994 whole entry, looked up, the tested form may be a part): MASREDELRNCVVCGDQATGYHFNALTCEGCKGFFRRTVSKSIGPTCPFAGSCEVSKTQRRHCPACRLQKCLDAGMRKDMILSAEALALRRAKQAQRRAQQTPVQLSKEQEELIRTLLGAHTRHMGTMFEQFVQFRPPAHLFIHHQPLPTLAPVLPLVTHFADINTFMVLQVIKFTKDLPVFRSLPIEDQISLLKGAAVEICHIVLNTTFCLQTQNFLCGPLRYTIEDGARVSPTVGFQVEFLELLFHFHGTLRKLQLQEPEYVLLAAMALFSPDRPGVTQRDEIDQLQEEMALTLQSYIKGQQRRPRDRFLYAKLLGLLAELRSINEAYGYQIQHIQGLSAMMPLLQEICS
Chain of Estrogen receptor (Homo sapiens) (P03372 whole entry, looked up, the tested form may be a part): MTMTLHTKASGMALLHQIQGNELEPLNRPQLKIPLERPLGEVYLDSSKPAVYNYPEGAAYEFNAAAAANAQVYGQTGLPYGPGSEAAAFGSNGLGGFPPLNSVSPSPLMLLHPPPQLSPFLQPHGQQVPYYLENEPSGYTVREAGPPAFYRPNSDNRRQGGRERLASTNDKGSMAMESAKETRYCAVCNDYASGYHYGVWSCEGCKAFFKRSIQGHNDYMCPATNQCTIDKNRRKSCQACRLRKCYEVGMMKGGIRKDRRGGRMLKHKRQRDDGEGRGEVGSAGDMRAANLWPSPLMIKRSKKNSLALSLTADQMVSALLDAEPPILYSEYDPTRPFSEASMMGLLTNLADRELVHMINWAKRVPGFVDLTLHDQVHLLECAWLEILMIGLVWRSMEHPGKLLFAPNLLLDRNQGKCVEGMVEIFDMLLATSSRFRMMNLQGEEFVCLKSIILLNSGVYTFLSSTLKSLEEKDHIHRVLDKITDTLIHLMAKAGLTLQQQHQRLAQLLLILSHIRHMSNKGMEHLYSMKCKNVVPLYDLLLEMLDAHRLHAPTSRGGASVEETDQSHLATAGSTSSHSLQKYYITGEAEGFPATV
Chain of X-box-binding protein 1 (Homo sapiens) (P17861 whole entry, looked up): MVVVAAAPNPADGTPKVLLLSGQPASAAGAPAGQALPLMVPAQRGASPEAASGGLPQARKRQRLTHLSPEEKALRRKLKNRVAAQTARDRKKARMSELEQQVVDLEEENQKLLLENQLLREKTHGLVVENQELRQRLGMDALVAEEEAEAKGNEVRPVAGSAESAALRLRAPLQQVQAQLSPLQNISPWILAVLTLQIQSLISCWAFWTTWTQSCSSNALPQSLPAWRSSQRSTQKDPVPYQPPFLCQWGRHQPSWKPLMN
Chain of Oxysterols receptor LXR-beta (Homo sapiens) (P55055 whole entry, looked up, the tested form may be a part): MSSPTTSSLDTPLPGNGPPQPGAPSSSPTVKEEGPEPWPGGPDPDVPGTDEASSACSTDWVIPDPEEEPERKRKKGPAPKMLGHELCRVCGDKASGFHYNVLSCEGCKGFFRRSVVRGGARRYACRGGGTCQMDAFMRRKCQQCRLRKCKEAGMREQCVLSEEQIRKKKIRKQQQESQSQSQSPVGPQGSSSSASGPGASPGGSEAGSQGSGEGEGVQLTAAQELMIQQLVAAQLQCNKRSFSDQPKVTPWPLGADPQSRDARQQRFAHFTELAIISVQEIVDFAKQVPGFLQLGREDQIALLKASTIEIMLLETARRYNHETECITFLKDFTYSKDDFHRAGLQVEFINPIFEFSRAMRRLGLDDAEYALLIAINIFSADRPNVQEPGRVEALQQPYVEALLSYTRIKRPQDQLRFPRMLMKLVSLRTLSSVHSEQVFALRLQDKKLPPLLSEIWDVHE
Chain of Androgen receptor (Homo sapiens) (P10275 whole entry, looked up, the tested form may be a part): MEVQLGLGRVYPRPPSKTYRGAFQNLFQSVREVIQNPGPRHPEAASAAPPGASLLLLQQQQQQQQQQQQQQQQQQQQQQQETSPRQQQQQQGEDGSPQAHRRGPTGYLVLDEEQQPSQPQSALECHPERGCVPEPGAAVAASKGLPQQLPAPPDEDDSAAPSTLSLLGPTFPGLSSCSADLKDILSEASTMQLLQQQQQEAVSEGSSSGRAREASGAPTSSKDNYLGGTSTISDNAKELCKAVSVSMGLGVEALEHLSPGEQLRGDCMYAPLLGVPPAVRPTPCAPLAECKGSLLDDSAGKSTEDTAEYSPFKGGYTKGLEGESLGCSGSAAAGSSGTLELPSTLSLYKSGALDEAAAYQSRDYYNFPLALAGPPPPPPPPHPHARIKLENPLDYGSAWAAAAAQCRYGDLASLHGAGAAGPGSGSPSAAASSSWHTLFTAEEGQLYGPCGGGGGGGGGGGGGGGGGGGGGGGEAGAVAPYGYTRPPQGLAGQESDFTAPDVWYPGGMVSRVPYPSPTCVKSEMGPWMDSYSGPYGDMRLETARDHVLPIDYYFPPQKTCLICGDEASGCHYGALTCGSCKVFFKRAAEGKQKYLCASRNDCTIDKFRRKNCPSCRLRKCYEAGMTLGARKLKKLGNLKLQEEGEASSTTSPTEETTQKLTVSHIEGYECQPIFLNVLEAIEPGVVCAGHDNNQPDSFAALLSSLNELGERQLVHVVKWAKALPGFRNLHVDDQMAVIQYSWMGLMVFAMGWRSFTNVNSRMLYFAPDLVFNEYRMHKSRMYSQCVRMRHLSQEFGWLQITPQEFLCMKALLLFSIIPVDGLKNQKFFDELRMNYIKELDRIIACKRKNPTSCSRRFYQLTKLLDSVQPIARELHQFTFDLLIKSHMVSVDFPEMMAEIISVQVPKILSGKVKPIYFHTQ
Chain of Steroid hormone receptor ERR1 (Homo sapiens) (P11474 whole entry, looked up, the tested form may be a part): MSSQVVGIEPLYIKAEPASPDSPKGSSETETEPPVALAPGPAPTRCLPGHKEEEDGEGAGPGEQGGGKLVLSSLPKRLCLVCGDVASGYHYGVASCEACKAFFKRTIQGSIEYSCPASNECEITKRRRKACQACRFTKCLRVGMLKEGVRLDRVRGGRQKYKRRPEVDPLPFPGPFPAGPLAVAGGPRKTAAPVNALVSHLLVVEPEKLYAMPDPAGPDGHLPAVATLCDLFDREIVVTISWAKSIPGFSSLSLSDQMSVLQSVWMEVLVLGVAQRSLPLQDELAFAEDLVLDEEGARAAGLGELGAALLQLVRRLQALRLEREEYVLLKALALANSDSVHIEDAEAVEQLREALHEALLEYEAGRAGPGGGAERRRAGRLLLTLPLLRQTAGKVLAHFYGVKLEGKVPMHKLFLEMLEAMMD
Chain of Estrogen-related receptor gamma (Homo sapiens) (P62508 whole entry, looked up, the tested form may be a part): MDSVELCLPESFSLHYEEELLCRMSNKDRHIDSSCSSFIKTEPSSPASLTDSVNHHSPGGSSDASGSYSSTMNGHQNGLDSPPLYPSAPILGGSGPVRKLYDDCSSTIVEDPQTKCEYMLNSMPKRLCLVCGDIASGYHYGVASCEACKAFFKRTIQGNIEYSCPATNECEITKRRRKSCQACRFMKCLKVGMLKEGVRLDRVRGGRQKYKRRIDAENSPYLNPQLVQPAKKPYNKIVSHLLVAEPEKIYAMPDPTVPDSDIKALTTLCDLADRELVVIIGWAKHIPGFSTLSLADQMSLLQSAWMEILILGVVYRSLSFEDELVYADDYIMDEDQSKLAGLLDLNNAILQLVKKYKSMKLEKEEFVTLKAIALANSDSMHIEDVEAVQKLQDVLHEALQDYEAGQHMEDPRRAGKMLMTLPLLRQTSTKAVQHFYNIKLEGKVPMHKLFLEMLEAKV

As to `ClC(Cl)=C(c1ccc(Cl)cc1)c1ccccc1Cl`, the call in experiment [1], in experiment [3], in experiment [4], in experiment [5], in [8] and in experiment [9] was inactive. Moreover, the compound was called inactive in experiment [10], in experiment [11] and in experiment [12]. For the same compound, the AC50 was 177 µM (active) in [2], 2.02 µM (active) in experiment [6] and 100 µM (active) in experiment [7].

As to `CCOP(=S)(NC(C)C)Oc1ccccc1C(=O)OC(C)C` (stereo not given), the compound was called inactive in experiment [1], in experiment [2], in experiment [3], in experiment [5], in [13] and in experiment [7]. Further, the outcome in experiment [14], in experiment [9], in experiment [10], in experiment [15] and in experiment [12] was inactive. For the same compound, the AC50 is 1.5 µM (active) in [4], 3.51 µM (active) in [6] and 57.4 µM (active) in experiment [16].

Regarding `O=C(CBr)OCc1ccccc1`, the compound was classed as inactive in [1], in [2], in experiment [3], in experiment [4], in experiment [5] and in [6]. Also, the result in [7], in [17], in [9], in experiment [10] and in experiment [12] was inactive.

Regarding `Clc1ccc(Oc2ccccc2)cc1`, the compound was called inactive in [1], in experiment [2], in experiment [3], in [4], in experiment [5] and in [7]. The compound was called inactive in experiment [8], in [9], in experiment [10], in experiment [11], in [12] and in experiment [18]. Besides, in experiment [6], the AC50 was 41.7 µM (active).

Turning to `c1ccc(OP(Oc2ccccc2)Oc2ccccc2)cc1`, the concentration at half-maximal activity (AC50) was 100 µM (active) in experiment [1] and 74.9 µM (active) in experiment [6]. In addition, the compound was classed as inactive in [2], in experiment [3], in experiment [4], in experiment [5], in experiment [7] and in experiment [19]. Besides, the outcome in experiment [9] and in [18] was inactive.
